Laboratory results as given in PubChem BioAssay (NCI).
This is part of a sample that, as a whole, favours compounds with a hit. Of some 83,000 tested, about 20% had one in any assay.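 Negative percent growth values reflect cell death: -40 means 40% of the cells present at the start died, and -100 means all died.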 The source made the active and inactive calls. Rule for the calls: active = growth percent below 10; inactive = the rest.

Tests used:
Test in all cases: NCI-60 one-dose screen, 48 h (100 = growth as untreated, 0 = no growth, -100 = all killed)
Conditions in all cases: 10 µM unless noted
[1] = tested on: SR leukemia
[2] = tested on: RPMI-8226 leukemia
[3] = tested on: OVCAR-8 ovarian
[4] = tested on: OVCAR-5 ovarian
[5] = tested on: OVCAR-4 ovarian
[6] = tested on: SK-OV-3 ovarian
[7] = tested on: IGROV1 ovarian
[8] = tested on: OVCAR-3 ovarian
[9] = tested on: HS 578T breast
[10] = tested on: NCI/ADR-RES ovarian

Measured: growth

O=C(O)C1C[C@](O)(c2ccc(F)cc2)[C@@H](c2ccc(F)cc2)O1 (stereo not given in full)
inactive: [1] 73.8% | [2] 69.1% | [3] 95.1% | [4] 90.8% | [5] 107% | [6] 97.5% | [7] 71.8% | [8] 146% | [9] 124% | [10] 96.5%

Clc1ccc(/C=N\N=c2\scc(-c3ccc(Cl)cc3)n2/N=C/c2ccc(Cl)cc2)cc1
inactive: [1] 93% | [2] 106% | [3] 99.5% | [4] 105% | [5] 114% | [6] 102% | [7] 103% | [8] 114% | [9] 96.5% | [10] 109%

NC(=S)N/N=C/C(=O)O
inactive: [1] 62.9% | [2] 48.1% | [3] 81.9% | [4] 102% | [5] 75.3% | [6] 108% | [8] 26.1% | [9] 84.3% | [10] 88.7%
active: [7] -32.7%

COc1cc2c(=O)n(CCCn3ccnc3)c3c4cc5c(cc4ccc3c2cc1OC)OCO5
active: [2] -31.9% | [6] -11.4% | [8] -8.36%
inactive: [1] 10.5% | [3] 15.1% | [4] 13.9% | [5] 28.6% | [7] 19.5% | [9] 32.4% | [10] 10.5%

O=c1[nH]c(NCc2nnnn2-c2ccc(Br)cc2)nc2sc3c(c12)CCCC3
inactive: [1] 86.3% | [2] 87.3% | [3] 81.4% | [4] 100% | [5] 95.2% | [6] 90.6% | [7] 104% | [8] 97.8% | [9] 100% | [10] 103%

COc1cc2oc3cc(C)oc(=O)c3c2cc1OC
inactive: [1] 106% | [2] 87.2% | [3] 97.3% | [4] 83.1% | [5] 93.6% | [6] 103% | [7] 98.9% | [8] 110% | [9] 106% | [10] 89.1%

C[C@@H]1CC[C@@H]2[C@@H]1[C@H](OC(=O)/C=C/c1ccccc1)[C@]1(C3CCCCC3)C[C@@H](NC(=O)CO)[C@@]2(C)O1
inactive: [1] 93.9% | [2] 100% | [3] 98.6% | [4] 94.6% | [5] 102% | [6] 112% | [7] 101% | [8] 98.6% | [10] 95.4%
active: [9] 8.45%

C=C(C)C1CCC(=C)C2CCC3(C)OC12/C=C(/COC(C)=O)CCC3O (stereo not given)
inactive: [1] 74.6% | [2] 235% | [3] 103% | [4] 105% | [5] 127% | [6] 119% | [7] 151% | [8] 124% | [9] 177% | [10] 105%

O=[N+]([O-])c1ccccc1C(O)Cc1ccc2ccccc2n1 (stereo not given)
inactive: [1] 95.6% | [2] 95.1% | [3] 97.2% | [4] 91.1% | [5] 92.8% | [6] 84.9% | [7] 80.5% | [8] 93.2% | [9] 98.9% | [10] 93%

CC(=O)NCC(=O)Nc1ccc(-c2nnc3ccccn23)nc1.CC(=O)NCC(=O)Nc1ccc(-c2nnc3ccccn23)nc1.[Pt+2]
inactive: [1] 104% | [2] 108% | [3] 94.3% | [4] 114% | [5] 119% | [6] 112% | [7] 106% | [8] 107% | [9] 104% | [10] 106%

CN(C)c1ccc(/C=C/c2c(F)cccc2F)cc1
inactive: [1] 93.7% | [2] 95.8% | [3] 99.7% | [4] 104% | [5] 90.3% | [6] 89.3% | [7] 59.7% | [8] 98% | [9] 89.9% | [10] 92.6%

CN1CCN(CCCOc2ccc3nc(Nc4cc(Cl)cc(Cl)c4)ccc3c2)CC1
active: [1] -54.8% | [2] -35.1% | [3] -47.3% | [4] -57.4% | [5] -23.9% | [6] -59% | [7] -46.8% | [8] -80.5% | [9] -34.7% | [10] -34.8%

O=c1ccn(C2OC(F)(CO)C(O)C2F)c(=O)[nH]1 (stereo not given)
inactive: [1] 101% | [2] 106% | [3] 98.3% | [4] 103% | [5] 105% | [6] 93.4% | [7] 112% | [8] 107% | [9] 94.1% | [10] 101%

COc1cc(/C=C/c2nc(Nc3ccc(S(=O)(=O)Nc4cc(C)on4)cc3)c3ccccc3n2)ccc1O
inactive: [1] 19.4% | [2] 72.9% | [3] 73.5% | [4] 88.7% | [5] 91% | [6] 86% | [7] 59.5% | [8] 65.2% | [9] 78.5% | [10] 51%

COc1ccc(-c2cc(-c3cc(OC)ccc3OC)[nH]c(=O)c2C#N)cc1
inactive: [1] 14.2% | [2] 88.6% | [3] 56.6% | [4] 116% | [5] 68.9% | [6] 71.6% | [7] 53.3% | [8] 21.3% | [9] 43.5% | [10] 34.2%

CCOC(=O)C1C(=O)C=C(c2cnccn2)CC1c1ccc(OC)c(OC)c1 (stereo not given)
inactive: [1] 89.6% | [2] 90% | [3] 92.3% | [4] 103% | [5] 109% | [6] 82.2% | [7] 105% | [8] 106% | [9] 99.8% | [10] 98.2%

COc1ccc(CN2C(=O)/C(=C\c3cc(OC)c(OC)c(OC)c3)c3ccccc32)cc1
active: [1] -21.6% | [2] -31.1% | [3] -7.07% | [7] -22.7% | [8] -63.2% | [10] 2.38%
inactive: [4] 31% | [5] 23.3% | [6] 34% | [9] 47.7%

COc1ccc(-c2c(N)n[nH]c2-c2ccccc2O)cc1OC
inactive: [1] 53.9% | [2] 52.8% | [3] 68.3% | [4] 92.2% | [5] 94.7% | [6] 84.1% | [7] 94.6% | [8] 108% | [9] 91.7% | [10] 98.2%

CCOC(=O)c1nnn(-c2ccccc2)c1C1=CN(C)CCC1
inactive: [1] 88.8% | [2] 113% | [3] 102% | [4] 99.9% | [5] 99.9% | [6] 97.2% | [7] 104% | [8] 100% | [9] 91.9% | [10] 102%

O=S(=O)(Cc1ccccc1)c1nc2ccccc2s1
inactive: [1] 17% | [2] 20.4% | [3] 88.8% | [4] 102% | [5] 63.7% | [6] 101% | [7] 61.1% | [8] 79.2% | [9] 96.2% | [10] 96.5%

CCCCCCNc1cc(C)nc2ccc(OC)cc12
inactive: [1] 23.2% | [2] 34.4% | [3] 65.3% | [4] 64.4% | [5] 55% | [6] 73.8% | [7] 55.5% | [8] 65.8% | [9] 87% | [10] 45.1%

COc1cc2nc(Nc3ccc(F)cc3)nc(N)c2cc1OC
inactive: [1] 64.2% | [2] 76.8% | [3] 93.1% | [4] 99.1% | [5] 97.7% | [6] 110% | [7] 107% | [8] 91.3% | [9] 111% | [10] 87.6%

COc1cc(C2CC(c3ccc(Nc4nc(Nc5ccc(F)cc5)nc(Nc5ccc(Cl)cc5)n4)cc3)=NN2C(C)=O)cc(OC)c1OC (stereo not given)
inactive: [1] 45.3% | [2] 19.1% | [3] 62.5% | [4] 83.5% | [5] 77.6% | [6] 92.8% | [7] 43.5% | [8] 82.7% | [9] 75.7% | [10] 69.8%

O=C1C2=C(CCN(Cc3ccccc3)C2)N2CCN=C2N1Cc1ccc(F)cc1F
inactive: [1] 55.5% | [2] 19.3% | [3] 17.4% | [4] 56.4% | [6] 27.8% | [7] 47.5% | [8] 26.8% | [9] 45.8% | [10] 20.1%
active: [5] -2.31%

COc1ccc(-c2nc3sc4c(c3c(=O)[nH]2)CCCC4)c2ccccc12
active: [1] 7.04% | [4] -17.7% | [5] -7.19% | [8] -64.5% | [9] -0.402% | [10] 5.34%
inactive: [2] 11.5% | [3] 12.8% | [6] 33.7% | [7] 37.5%

OC(c1cccc(OCc2ccccc2)c1)c1nnc(-c2ccccc2)o1 (stereo not given)
inactive: [1] 92.8% | [2] 57.8% | [3] 95.9% | [4] 102% | [5] 87.1% | [6] 106% | [7] 91.7% | [8] 104% | [9] 96.9% | [10] 89.7%

Cn1ccc(Cc2cnc(N)s2)n1
inactive: [1] 88.7% | [2] 101% | [3] 94.5% | [4] 106% | [5] 99.4% | [6] 99.7% | [7] 111% | [8] 106% | [9] 93.5% | [10] 102%
